# gsp agonist – qHTS for Agonist of gsp, the Etiologic Mutation Responsible for Fibrous Dysplasia/McCune-Albright Syndrome: qHTS. 340,000 compounds, 0.13% hits. gsp mutant cells, cAMP HTRF, 30 min. AID 624287, 2012. Potency, µM (highest dose often 76.9 µM), inactives show top-dose activation (cAMP increase), hits mostly activators; active = well fitted activation curve with a large enough effect; inconclusive = small, poorly fitted or top-dose-only effect, or another doubt; inactive = no such curve, though single readings can be large or run the other way; cell line not stated here;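 note: phosphodiesterase inhibitor Ro 20-1724 added with compounds to block cAMP breakdown; potency is the fitted concentration of half-maximal effect; nearly all actives have a fitted effect of over 60% in size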
#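 Cells in DMEM/10% FBS with G418 were pretreated with compounds in DMSO plus […] (300 uM stock) for 30 min at 37C. cAMP was measured by HTRF (cAMP-d2 plus anti-cAMP antibody-K) after 30 min at room temperature.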
# gsp antagonist – qHTS for Antagonists of gsp, the Etiologic Mutation Responsible for Fibrous Dysplasia/McCune-Albright Syndrome: qHTS; 340,000 compounds, 0.4% hits; Potency, µM (series often up to 76.9 µM), for the others: at the highest dose activity change, negative = inhibition, usual class: inhibitors; gsp-mutant cells, cAMP HTRF, 30 min; calls by dose curve; cell line not stated here;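 note: intracellular cAMP measured with PDE inhibitor Ro 20-1724 present during compound exposure; potency is the fitted concentration of half-maximal effect; % is set by controls: 0 for no effect and ±100 for the full control effect; nearly all actives have a fitted effect of over 65% in size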
#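 Cells in G418 medium, seeded 16-24 h, 37C; buffer exchange to DPBS + 1 mM CaCl2, 0.5 mM MgCl2, 0.05% BSA; cpds in DMSO + […] (300 uM stock), 30 min 37C; HTRF cAMP detection.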
# CCT modulator – High-Throughput Screening for Modulators of Cytosolic Chaperonin Activity | purified chaperonin ATPase assay, HTRF ADP detection, 30 min | activity change, % (concentration not given with the values), hits read low | 360,000 compounds, 0.3% hits; in the data active = activity change below about -30%; note: % is set by controls: 0 for no effect and ±100 for the full control effect
#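 TRiC at 40 or 20 nM final (batch-dependent) in 30 mM Tris pH 7.4, 100 mM KCl, 5 mM MgCl2, 1 mM DTT, with compound at single 76 uM and 10 uM ATP, 30 min at 37 deg C. ADP detected by HTRF Transcreener, 665/615 ratio.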
# RXFP1 antag – qHTS Assay for Antagonists of the Relaxin Receptor RXFP1. activity change, negative = inhibition, % at 57.5 µM. 350,000 compounds, 0.59% hits. HEK293-RXFP1, relaxin-stimulated cAMP HTRF, 30 min; hits give low values. Relaxin receptor 1 (Homo sapiens), Q9HBX9. AID 1259400, 2018;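 active = activity change of -60% or lower, but not beyond a set lower limit; inconclusive = change between -60% and -40%, or beyond the set limit; inactive = change above -40%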; note: % is set by controls: 0 for no effect and ±100 for the full control effect
# Target sequence (Q9HBX9 whole entry, looked up): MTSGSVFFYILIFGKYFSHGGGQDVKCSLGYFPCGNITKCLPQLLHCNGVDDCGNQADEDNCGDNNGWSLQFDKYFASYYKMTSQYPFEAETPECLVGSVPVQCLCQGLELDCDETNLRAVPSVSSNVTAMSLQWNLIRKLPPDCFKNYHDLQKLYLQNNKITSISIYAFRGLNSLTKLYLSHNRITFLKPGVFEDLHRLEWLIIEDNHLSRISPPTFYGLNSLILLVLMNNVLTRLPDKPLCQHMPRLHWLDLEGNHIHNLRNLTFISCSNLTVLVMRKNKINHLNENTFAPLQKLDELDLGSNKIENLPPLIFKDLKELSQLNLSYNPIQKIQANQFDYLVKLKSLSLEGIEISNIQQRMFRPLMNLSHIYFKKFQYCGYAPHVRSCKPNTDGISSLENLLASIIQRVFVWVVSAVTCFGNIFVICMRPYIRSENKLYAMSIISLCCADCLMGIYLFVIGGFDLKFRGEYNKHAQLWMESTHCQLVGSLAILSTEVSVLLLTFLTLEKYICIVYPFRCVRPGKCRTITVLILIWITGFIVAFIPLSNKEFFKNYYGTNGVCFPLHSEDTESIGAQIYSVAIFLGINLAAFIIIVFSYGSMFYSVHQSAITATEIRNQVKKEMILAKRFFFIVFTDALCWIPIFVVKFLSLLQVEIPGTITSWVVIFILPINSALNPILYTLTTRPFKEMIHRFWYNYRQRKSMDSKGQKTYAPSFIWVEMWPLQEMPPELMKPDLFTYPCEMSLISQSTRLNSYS
# Mm-Cpn inhibitor – Inhibitors of TCP-1 ring complex (TRiC) of Methanococcus maripaludis (MmCpn): qHTS; Chaperonin Mm-Cpn (Methanococcus maripaludis); purified Mm-Cpn ATPase, ADP Transcreener TR-FRET; Potency, µM (doses to about 76.9 µM), for inactives: at the highest dose activity, negative = inhibition, most hits filed as inhibitors; 330,000 compounds, 0.031% hits; note: potency is the fitted concentration of half-maximal effect; % is set by controls: 0 for no effect and ±100 for the full control effect; nearly all actives have a fitted effect of over 80% in size
#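 Purified archaeal Mm-CPN (25nM final) preincubated 10 min at 37degC with compound, then 10uM ATP for 30 min at 37degC; ADP measured by HTRF Transcreener TR-FRET; buffer 30 mM TRIS pH 7.4, 100mM KCl, 5mM MgCl2, 1mM DTT.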
# RXFP1 agonist – qHTS Assay for Agonists of the Relaxin Receptor RXFP1; Potency, µM (titrated, usually from 57.5 µM), for the others: at the top dose activation, actives largely listed as activators; AID 2676, 2010; Relaxin receptor 1 (Homo sapiens), Q9HBX9; 370,000 compounds, 0.3% hits; HEK293T-RXFP1 cAMP TR-FRET, 30 min; response scale: percent of porcine relaxin response, buffer zero; note: potency is the fitted concentration of half-maximal effect; % is set by controls: 0 for no effect and ±100 for the full control effect; nearly all actives have a fitted effect of over 60% in size
#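 HEK293T cells stably expressing RXFP1 were pretreated with the PDE4 inhibitor Ro 20174, exposed to compounds for 30 min at 37C, lysed, and cAMP was read by TR-FRET. Data normalized to buffer (basal) and 29 nM porcine relaxin (100%).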
# Active calls of the source: *; ? = inconclusive; nt = not tested or not shown; [ ] = dose if it differs, or a comment. Only some compounds are listed: those with a hit (about 1.2% of all), similar ones and a draw of the others. Unless noted, calls come from the whole dose curve; as a rule, active = well fitted curve in the direction sought with a large enough effect; inconclusive = small, poorly fitted or top-dose-only effect, or another doubt; inactive = no such curve, though single readings can be large; an effect the other way counts as inactive or inconclusive.
SMILES,gsp agonist,gsp antagonist,CCT modulator,RXFP1 antag,Mm-Cpn inhibitor,RXFP1 agonist
CCCCCOc1ccc(Cn2c(=O)oc3ccc(C)cc32)cc1OC,nt,nt,nt,nt,nt,-1%
COc1cc(C(=O)Nc2nnc(S(=O)(=O)N(C)c3ccccc3)s2)cc(OC)c1OC,nt,nt,nt,-64*,nt,0%
CCCn1c(=O)c2sccc2n2c(CCCC(=O)Nc3ccc(C)c(F)c3)nnc12,nt,nt,nt,-15,nt,3%
CCOC(=O)C1CCN(C2=NC(=O)/C(=C/c3ccc(Cl)cc3)S2)CC1,45%,-6%,-2,-29,0%,-3%
CCc1ccc(Oc2c(C(F)(F)F)oc3c(CN4CCC(C)CC4)c(O)ccc3c2=O)cc1,nt,nt,nt,nt,nt,-2%
C=C(CN(C)C)C(=O)c1cc(C)ccc1C,?,?,-1,-109*,nt,nt
CCOC(=O)N1CCN(c2ccc(C(=O)c3ccccc3)cc2F)CC1,-16%,32µM*,1,-5,-2%,1%
CCN(CC)c1ccc2cc(C(N)=O)c(=N)oc2c1,-4%[15.4 µM],-20%,-4,-9,-7%,-2%
CCCN(CCC)C(=O)Cn1c(=O)n(-c2ccc(CC)cc2)c(=O)c2ccc(C(=O)NCCc3ccccc3)cc21,nt,nt,nt,nt,nt,25µM*
Cc1cc(C)c(S(=O)(=O)N2CCN(S(=O)(=O)N3CCC(C)CC3)CC2)c(C)c1,-22%[15.4 µM],7%,-49*,-8,2%,-1%
CN1c2ccccc2C(O)=C(C(=S)Nc2ccc(Cl)cc2)S1(=O)=O,3%,28µM*,0,-4,0%,-2%
O=C(Nc1cccnc1Cl)c1ccc(Cl)cc1,-8%,0%,-4,-63*,0%,1%
CCc1nnc(NC(=O)CCC(=O)N2CCN(Cc3ccccc3)CC2)s1,-24%,3%,-93*,-2,0%,1%
CCn1c(=O)n(CC)c2cc(N3CCCC3)c(NC(=O)c3c(F)cccc3F)cc21,4%,32µM*,-2,12,1%,-2%
CCCCn1c(=S)[nH]c2ccc(N3CCOCC3)cc2c1=O,nt,nt,nt,nt,-6%,5%
O=C(Cn1nc2c(cc1=O)CCCC2)NCc1ccccc1,nt,nt,nt,2,nt,0%
COc1ccc2c(c1)c1nc3n(c(=O)c1n2CC(=O)Nc1cc(C)[nH]n1)CCS3,nt,nt,nt,nt,-6%,22%
CCCCOc1ccc(CNC(=O)c2cccc(NC(=O)N3CCSc4ncccc43)c2)cc1,nt,nt,nt,-23,nt,3%
CC(=O)N[C@H]1[C@H]([C@H](O)[C@H](O)CO)OC(C(=O)O)=C[C@@H]1N=C(N)N,nt,nt,nt,-3,nt,nt
S=c1[nH]nc(-c2cccs2)n1/N=C/c1cn(-c2ccccc2)nc1-c1cccs1,-3%[15.4 µM],?,0,-83*,-6%,2%
Cc1ccc(-c2nn(-c3ccccc3)cc2/C=N/n2c(-c3cccs3)n[nH]c2=S)cc1,-5%[15.4 µM],?,0,-96*,-2%,2%
COc1ccc(N(C)S(=O)(=O)c2ccc3c(c2)CCN3C(=O)C2CC2)c(OC)c1,-33%,28µM*,1,-8,1%,2%
CCOc1ccc2nc(N(CCCN(C)C)C(=O)c3ccc4c(c3)CCCC4)sc2c1,8%,10%,-1,-24,0%,1%
Cc1ccc2cc(CCNC(=O)c3cc4ccccc4o3)c(=O)[nH]c2c1C,6%,35µM*,-2,nt,1%,1%
CCCCCCSc1cc(-c2nc3cc(C)ccn3c2NCCCC)ccc1OC,nt,-3%,0,nt,-2%,8%
COc1ccccc1/C=C/C=N/n1c(-c2ccc(Cl)cc2)n[nH]c1=S,-7%[15.4 µM],-7%,-2,-63*,0%,-1%
